We go through 20 compounds from PubChem BioAssay (NCI).

The nature of assay [1]: NCI Yeast Anticancer Drug Screen. Data for the rad50 strain (AID 155).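 Note: 0% = growth of vehicle-only cultures of the same strain.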 Particulars: S. cerevisiae rad50 strain growth inhibition; at 50.0 µM; hits give high values. The procedure, abridged:
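Genetically altered yeast (DNA repair pathway); compound treatment; growth inhibition vs vehicle ctrl.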

A short description of assay [2]: NCI Yeast Anticancer Drug Screen. Data for the mec2-1 strain (AID 157). The conditions noted are these: S. cerevisiae mec2-1 strain, at 50.0 µM, hits give high values. The procedure, abridged: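 Readout is yeast growth inhibition, normalised to vehicle-treated controls, in the mec2-1 strain exposed to compound.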
Assay [3] in a line: NCI Yeast Anticancer Drug Screen. Data for the sgs1 mgt1 strain (AID 161).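 Note: 0% = growth of cultures given vehicle only.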 The conditions noted are these: S. cerevisiae sgs1 mgt1 strain, at 50.0 µM, hits give high values. The method, boiled down:
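This yeast growth screen uses a strain with defined DNA-repair lesions; compound-treated growth is compared with vehicle-treated growth.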

Assay [4] is described as follows: NCI Yeast Anticancer Drug Screen. Data for the cln2 rad14 strain (AID 165).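 Note: 0% = growth equal to vehicle treated cultures.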 The conditions noted are these: S. cerevisiae cln2 rad14 strain, at 50.0 µM, hits give high values. The procedure, abridged:
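Relative to vehicle controls, growth inhibition of compound-treated cln2 rad14 yeast was recorded.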

Assay [5] is described as follows: NCI Yeast Anticancer Drug Screen. Data for the bub3 strain (AID 167). Particulars: S. cerevisiae bub3 mutant strain, at 50.0 µM, hits give high values. The procedure, abridged: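 Yeast carrying a defined mutation is treated with each compound, and growth is compared with that of vehicle-exposed cells to give inhibition.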
A short description of assay [6]: NCI Yeast Anticancer Drug Screen. Data for the mlh1 rad18 strain (AID 175). Particulars: S. cerevisiae mlh1 rad18 strain growth inhibition; at 50.0 µM; hits give high values. The procedure, abridged: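 Test agents were incubated with a yeast strain of defined genotype (DNA damage repair defect). Inhibition of growth was derived by comparison with vehicle-exposed cultures.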

Molecules are shown by their SMILES. The panel holds about 79,000 compounds, 15% with a hit somewhere; the sample as a whole holds those more often. Unmarked numbers belong to inactive results. Active and inactive are the calls of the source. Cut-off read from the data, not from the text of the source: active = growth inhibition above about 70%; inactive = the rest.

Consider `CCCCCCCCS(N)(=O)=O`, for which the growth inhibition in assay [1] is 0.8%; in assay [2], -15.2%; in assay [3] it was -4.1%; in assay [4], -11.4%; in assay [5], -2.55%; in assay [6], -8.95%.

For `S=C(Cc1ccc2ccccc2c1)N1CCOCC1`, the growth inhibition is 29.4% in assay [1]; 1.95% in assay [2]; -2.1% in assay [3]; 23.6% in assay [4]; 30.4% in assay [5]; 12.9% in assay [6].

For `O=C1CC(C2(O)C(=O)Nc3ccc([N+](=O)[O-])cc32)c2ccccc21` (stereo not given), the growth inhibition in assay [1] was -22%; in assay [2], -19.1%; in assay [3], -9.65%; in assay [4], -5.4%; in assay [5], 11.2%; in assay [6], -39.4%.

`CCOC(=O)Cc1c(C)cc(C)cc1C`: the growth inhibition in assay [1] was 18.9%; in assay [2] it was -6.3%; in assay [3], -10.4%; in assay [4], 3.35%; in assay [5], 15.7%; in assay [6], 10.4%.

Turning to `COC(=O)c1ccccc1/C=C1\Cc2cc3c(cc2C1=O)CCC3`, the growth inhibition in assay [1] was -31.6%; in assay [2] it was -45%; in assay [3], -1.45%; in assay [4], 5.65%; in assay [5], -4.45%; in assay [6], -8.05%.

Take `CCCCCCCCCCCCCCCCCC(=O)NC(=O)Nc1ccc(C)cc1`: the growth inhibition was -3.9% in assay [1]; 17.6% in assay [2]; -10.1% in assay [3]; -17% in assay [4]; -9.65% in assay [5]; 11.2% in assay [6].

With `Nc1nc(N)c2nc(CNc3ccc(C(=O)NC(CCCNC(=O)c4ccccc4C(=O)O)C(=O)O)cc3)cnc2n1` (stereo not given), the growth inhibition in assay [1] was -14.1%; in assay [2], 30.4%; in assay [3], 7.6%; in assay [4], -28.3%; in assay [5] it was -37.9%; in assay [6], -9.95%.

As to `[O-][n+]1c2ccccc2nn1-c1ccccc1`, the growth inhibition in assay [1] is -9.1%; in assay [2], -4.25%; in assay [3], -2.65%; in assay [4], -21.4%; in assay [5] it was -7.2%; in assay [6], -13.8%.

In the case of `Cc1ccc(S(=O)(=O)C23N=NC(C)(C)C2C2CCC3C2)cc1` (stereo not given), the growth inhibition in assay [1] is -8.4%; in assay [2], -12%; in assay [3] it was 1.1%; in assay [4] it was -59.2%; in assay [5] it was -50.3%; in assay [6] it was 3.75%.

With `NC(=O)NC(=O)CC1NC(=O)NC1=O` (stereo not given), the growth inhibition in assay [1] is 9.25%; in assay [2] it was 12%; in assay [3], 18.1%; in assay [4] it was 12.1%; in assay [5], -4.1%; in assay [6], -16.4%.

Regarding `CCOc1ccc(NC(=O)C(=O)CC(=O)c2sc(NNC(C)=O)nc2C)cc1`, the growth inhibition in assay [1] is -21.1%; in assay [2], 2.95%; in assay [3] it was 17.5%; in assay [4], 14.4%; in assay [5] it was 5.4%; in assay [6], -8%.

Consider `Cc1ccc(Cl)cc1NC(=O)C(Br)C(Br)C(=O)O` (stereo not given), for which the growth inhibition in assay [1] is 93.2% (active); in assay [2], 99.4% (active); in assay [3], 99.5% (active); in assay [4] it was 90.2% (active); in assay [5] it was 99% (active); in assay [6], 98.8% (active).

As to `Cc1ccc(N)c(C(O)(C(F)(F)F)C(F)(F)F)c1`, the growth inhibition in assay [1] is -5.7%; in assay [2], 1.5%; in assay [3], 12.5%; in assay [4] it was 15.6%; in assay [5], 16.6%; in assay [6], 16.6%.

`COC(=O)c1cccnc1C#N`: the growth inhibition in assay [1] was 2.2%; in assay [2], -0.95%; in assay [3] it was 2.9%; in assay [4], -5.95%; in assay [5], 0.55%; in assay [6] it was 0.4%.

For `CCOC(=O)C1CN(C2CCCCC2)CCC1=O` (stereo not given), the growth inhibition is -2.45% in assay [1]; -26.6% in assay [2]; 4.85% in assay [3]; -37% in assay [4]; 1.4% in assay [5]; -24.4% in assay [6].

For the compound `CCOc1c(N=Nc2cccc([N+](=O)[O-])c2)c(C)nn1C(N)=S`, the growth inhibition in assay [1] is -42.2%; in assay [2], -34.1%; in assay [3], -7.85%; in assay [4], -28.9%; in assay [5] it was -3.35%; in assay [6] it was -16%.

With `C=CCN1C(=O)C/C(=C2/CCC(=O)N2CC=C)C1=O`, the growth inhibition in assay [1] was -11.1%; in assay [2] it was -27.4%; in assay [3], -16%; in assay [4], 3.6%; in assay [5], 1.8%; in assay [6] it was -9.8%.

Turning to `CCC(C)Nc1ccc(NS(=O)(=O)CCl)cc1` (stereo not given), the growth inhibition is 54% in assay [1]; 6.3% in assay [2]; 13.3% in assay [3]; 4.25% in assay [4]; 6.6% in assay [5]; 8.9% in assay [6].

As for `CC[n+]1c(-c2ccccc2)c2cc(NCCCN)ccc2c2ccc(N)cc21`, the growth inhibition in assay [1] was 33%; in assay [2], 15.8%; in assay [3], 8.8%; in assay [4] it was 6.3%; in assay [5] it was 3.75%; in assay [6] it was 40.5%.

As to `CN(C)CCCC(O)c1cccc2ccccc12` (stereo not given), the growth inhibition in assay [1] was 25.4%; in assay [2], -12.6%; in assay [3], 10.7%; in assay [4], -4.65%; in assay [5], 0.8%; in assay [6], 24.4%.
